For seven molecules, composite z-score and z-score results are on record in PubChem BioAssay.

Calls of active or inactive are those of the source.

In assay [1] the test system is Plasmodium falciparum Sir2 (PF13_0152, Sir2A). Nature of the assay: pfSir2 binders on small-molecule microarrays, primary screen, biochemical, small-molecule microarray, 635 nm fluorescence (AID 1098).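 Further: score merges spot fluorescence intensity with its signal-to-noise ratio.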 Particulars: small-molecule microarray binding, fluorescence 635 nm; higher = more signal.
Assay [2] can be described thus: small-molecule microarray binders of probe aDKK1, primary screen, biochemical, biotinylated probe, 635/667 nm fluorescence (AID 1099).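 Further: score merges 667nm spot fluorescence with signal to noise across triplicate slides.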 To be noted: higher = more signal.
Assay [3] is described as follows: small-molecule microarray binders of probe aCHRDL2, primary screen, biochemical, biotinylated probe, 635/667 nm fluorescence (AID 1100). To be noted: higher = more signal.
Assay [4] can be described thus: splicing luciferase reporter signal modulators, primary screen, spliceosome inhibition project, cell-based, HEK293, splice +/- reporter (AID 1101).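 Further: HEK293 cells carrying a splicing-competent luciferase reporter gene; test concentration not given here.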 Particulars: luminescence, 24 h, higher = more signal, called active from +8 up or from −8 down. For orientation: A reporter such as luciferase makes a cellular process visible.
Assay [5] concerns the target Fibroblast growth factor 10 (Homo sapiens) (UniProt O15520). Nature of the assay: FGF10 binders on small-molecule microarrays, primary screen, biochemical, small-molecule microarray, 635 nm fluorescence (AID 1102). To be noted: FGF10 binding, fluorescence 635 nm, higher = more signal.
Assay [6] concerns glycogen synthase kinase-3 (GSK3A per assay name; protocol says GSK3B). Nature of the assay: GSK3 binders on small-molecule microarrays, primary screen, biochemical, small-molecule microarray, 635 nm fluorescence, GSK3A (AID 1103). Further: the record names both GSK3A and GSK3B. To be noted: small-molecule microarray binding, fluorescence 635 nm; higher = more signal.
Assay [7] has as its target Epidermal growth factor receptor (Homo sapiens) (UniProt P00533). The experiment in a line: EGFR binders on small-molecule microarrays, primary screen, biochemical, small-molecule microarray, 635 nm fluorescence (AID 1104).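 Further: score merges 667 nm emission intensity with spot signal to noise over triplicate slides.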 Particulars: EGFR binding, higher = more signal.
In assay [8] the target is Follistatin-related protein 3 (Homo sapiens) (UniProt O95633). The experiment in a line: FSTL3 binders on small-molecule microarrays, primary screen, biochemical, small-molecule microarray, 635 nm fluorescence (AID 1105).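 Further: score merges emission near 667 nm and signal to noise per printed spot across three slides.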 To be noted: FSTL3 binding, higher = more signal.
Follistatin-related protein 3 (Homo sapiens), sequence (O95633 whole entry, looked up): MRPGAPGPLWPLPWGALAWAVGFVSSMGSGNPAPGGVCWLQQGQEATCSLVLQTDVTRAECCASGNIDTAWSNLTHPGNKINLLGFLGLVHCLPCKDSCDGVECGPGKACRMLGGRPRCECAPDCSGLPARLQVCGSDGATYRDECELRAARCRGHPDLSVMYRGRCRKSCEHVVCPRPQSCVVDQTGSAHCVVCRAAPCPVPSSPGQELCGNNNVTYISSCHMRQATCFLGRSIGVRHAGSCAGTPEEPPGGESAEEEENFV
The target of assay [9] is Dickkopf-related protein 1 (Homo sapiens) (UniProt O94907). The experiment in a line: DKK1 binders on small-molecule microarrays, primary screen, biochemical, small-molecule microarray, 635 nm fluorescence scan (AID 1106).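 Further: score merges emission near 667 nm with signal to noise over three replicate slides.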 Particulars: DKK1 binding, higher = more signal.
Dickkopf-related protein 1 (Homo sapiens), sequence (O94907 whole entry, looked up): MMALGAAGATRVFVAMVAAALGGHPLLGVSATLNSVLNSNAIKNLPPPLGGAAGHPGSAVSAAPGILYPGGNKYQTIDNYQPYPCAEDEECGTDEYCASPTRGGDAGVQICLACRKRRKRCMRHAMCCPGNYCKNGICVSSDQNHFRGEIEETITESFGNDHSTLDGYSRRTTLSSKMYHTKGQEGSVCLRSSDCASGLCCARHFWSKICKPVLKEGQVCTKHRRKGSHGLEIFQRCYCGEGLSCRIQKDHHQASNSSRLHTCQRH
The subject of assay [10] is Inhibin beta A chain (activin A). Nature of the assay: INHBA (activin A) binders on microarrays, primary screen, biochemical, small-molecule microarray, 635 nm fluorescence scan (AID 1107).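 Further: mouse activin A protein probed at 4.33 µg/mL on printed slides; score merges bound-protein fluorescence near 667 nm with spot signal-to-noise.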 To be noted: small-molecule microarray binding, higher = more signal.
The test system of assay [11] is Human papillomavirus type 1a protein E7 (residues 44-93). Nature of the assay: HPV1a E7 fragment binders on microarrays, primary screen, biochemical, small-molecule microarray, residues 44-93, 635 nm fluorescence (AID 1108).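 Further: E7 fragment applied at 1 µg/mL in TBST for 1 h at 4 C; score combines spot fluorescence with its signal to noise ratio.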 To be noted: small-molecule microarray binding, fluorescence 635 nm; higher = more signal.
The nature of assay [12]: modulators of HCV replicon luciferase signal, primary screen, HCV replication inhibitor project, Huh7 cells, luciferase reporter (AID 1109).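 Further: huh7 hepatoma cells harbouring a luciferase neomycin HCV replicon reporter; luciferase luminescence as measure of HCV replicon replication; test concentration not given here.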 To be noted: 48 h, higher = more signal. For orientation: Replicon systems follow genome replication, usually without infectious particles.
Assay [13] concerns the target Left-right determination factor 2 (Homo sapiens) (UniProt O00292). Nature of the assay: LEFTY2 binders on small-molecule microarrays, primary screen, biochemical, small-molecule microarray, 635 nm fluorescence scan (AID 1110). Particulars: LEFTY2 binding, higher = more signal.
The target of assay [14] is Calmodulin-1 (Homo sapiens) (UniProt P0DP23). Nature of the assay: CALM1 binders on microarrays, EGTA buffer, profiling panel, biochemical, small-molecule microarray, Cy5-labelled CALM1 (AID 1111).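 Further: labelled calmodulin applied in Tris saline Tween buffer holding calcium plus EGTA and DTT.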 To be noted: Cy5-CALM1 binding fluorescence, higher = more signal.
Assay [15] has the same target. The experiment in a line: calcium-bound CALM1 binders on microarrays, profiling panel, artefact control for SMM control-protein annotation, biochemical, small-molecule microarray, Cy5-labelled CALM1, plus calcium (AID 1112).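 Further: score merges spot fluorescence with signal to noise from triplicate slides.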 To be noted: Cy5-CALM1 binding fluorescence, higher = more signal.
Assay [16] can be described thus: small-molecule microarray binders of probe aWnt5a, primary screen, biochemical, biotinylated probe, 635/667 nm fluorescence (AID 1113).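 Further: score merges 667 nm fluorescence intensity with signal-to-noise per printed feature.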 To be noted: higher = more signal.
Assay [17] in a line: small-molecule microarray binders of probe aShh, primary screen, biochemical, biotinylated probe, 635/667 nm fluorescence (AID 1114).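 Further: probe is biotin-labelled aShh protein from a stem cell growth factor screen; measures binding of labelled protein to compounds printed on the slide; score merges feature fluorescence at 667 nm with signal-to-noise.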 Particulars: higher = more signal.
Assay [18] is described as follows: small-molecule microarray binders of probe aNog, primary screen, biochemical, biotinylated probe, 635/667 nm fluorescence (AID 1115).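 Further: probe is biotinylated aNog protein used at 0.15 µg/mL for 1 h at 4 C; z-score combines 667 nm fluorescence of each spot with its signal to noise.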 To be noted: higher = more signal.
In assay [19] the target is Torsin-1A-interacting protein 1 (Homo sapiens) (UniProt Q5JTV8). Nature of the assay: LAP1 binders from COS7 cell lysate, primary screen, small-molecule microarray, 635/667 nm fluorescence (AID 1116). Particulars: COS7-hLAP1 lysate binding, 635 nm fluorescence, higher = more signal.
Torsin-1A-interacting protein 1 (Homo sapiens), sequence (Q5JTV8 whole entry, looked up): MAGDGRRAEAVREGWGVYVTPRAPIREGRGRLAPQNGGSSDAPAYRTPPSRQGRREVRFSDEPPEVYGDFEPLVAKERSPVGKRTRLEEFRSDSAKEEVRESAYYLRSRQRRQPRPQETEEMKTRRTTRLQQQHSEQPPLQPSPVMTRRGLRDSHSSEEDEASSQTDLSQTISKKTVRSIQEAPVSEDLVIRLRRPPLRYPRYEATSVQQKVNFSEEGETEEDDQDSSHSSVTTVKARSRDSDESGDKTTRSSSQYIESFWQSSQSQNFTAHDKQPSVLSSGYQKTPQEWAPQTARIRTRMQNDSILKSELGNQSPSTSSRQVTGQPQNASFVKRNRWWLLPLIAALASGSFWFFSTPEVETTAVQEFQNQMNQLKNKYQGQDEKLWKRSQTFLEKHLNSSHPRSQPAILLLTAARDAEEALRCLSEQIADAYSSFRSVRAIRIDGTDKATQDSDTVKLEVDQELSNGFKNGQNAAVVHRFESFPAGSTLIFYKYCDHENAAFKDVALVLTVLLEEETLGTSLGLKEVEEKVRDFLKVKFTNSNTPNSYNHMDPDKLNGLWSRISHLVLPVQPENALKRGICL
The target of assay [20] is Alpha-bungarotoxin (Bungarus multicinctus) (UniProt P60615). The experiment in a line: alpha-bungarotoxin binders on microarray, profiling panel, artefact control for SMM control protein annotation, biochemical, small-molecule microarray, Alexa647 label, 635/667 nm fluorescence (AID 1117). Particulars: alpha-BTX-A647 binding fluorescence, higher = more signal.
Alpha-bungarotoxin (Bungarus multicinctus), sequence (P60615 whole entry, looked up): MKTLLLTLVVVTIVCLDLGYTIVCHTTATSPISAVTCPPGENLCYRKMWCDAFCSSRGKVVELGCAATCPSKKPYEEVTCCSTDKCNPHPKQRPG

Epidermal growth factor receptor (Homo sapiens), sequence (P00533 whole entry, looked up): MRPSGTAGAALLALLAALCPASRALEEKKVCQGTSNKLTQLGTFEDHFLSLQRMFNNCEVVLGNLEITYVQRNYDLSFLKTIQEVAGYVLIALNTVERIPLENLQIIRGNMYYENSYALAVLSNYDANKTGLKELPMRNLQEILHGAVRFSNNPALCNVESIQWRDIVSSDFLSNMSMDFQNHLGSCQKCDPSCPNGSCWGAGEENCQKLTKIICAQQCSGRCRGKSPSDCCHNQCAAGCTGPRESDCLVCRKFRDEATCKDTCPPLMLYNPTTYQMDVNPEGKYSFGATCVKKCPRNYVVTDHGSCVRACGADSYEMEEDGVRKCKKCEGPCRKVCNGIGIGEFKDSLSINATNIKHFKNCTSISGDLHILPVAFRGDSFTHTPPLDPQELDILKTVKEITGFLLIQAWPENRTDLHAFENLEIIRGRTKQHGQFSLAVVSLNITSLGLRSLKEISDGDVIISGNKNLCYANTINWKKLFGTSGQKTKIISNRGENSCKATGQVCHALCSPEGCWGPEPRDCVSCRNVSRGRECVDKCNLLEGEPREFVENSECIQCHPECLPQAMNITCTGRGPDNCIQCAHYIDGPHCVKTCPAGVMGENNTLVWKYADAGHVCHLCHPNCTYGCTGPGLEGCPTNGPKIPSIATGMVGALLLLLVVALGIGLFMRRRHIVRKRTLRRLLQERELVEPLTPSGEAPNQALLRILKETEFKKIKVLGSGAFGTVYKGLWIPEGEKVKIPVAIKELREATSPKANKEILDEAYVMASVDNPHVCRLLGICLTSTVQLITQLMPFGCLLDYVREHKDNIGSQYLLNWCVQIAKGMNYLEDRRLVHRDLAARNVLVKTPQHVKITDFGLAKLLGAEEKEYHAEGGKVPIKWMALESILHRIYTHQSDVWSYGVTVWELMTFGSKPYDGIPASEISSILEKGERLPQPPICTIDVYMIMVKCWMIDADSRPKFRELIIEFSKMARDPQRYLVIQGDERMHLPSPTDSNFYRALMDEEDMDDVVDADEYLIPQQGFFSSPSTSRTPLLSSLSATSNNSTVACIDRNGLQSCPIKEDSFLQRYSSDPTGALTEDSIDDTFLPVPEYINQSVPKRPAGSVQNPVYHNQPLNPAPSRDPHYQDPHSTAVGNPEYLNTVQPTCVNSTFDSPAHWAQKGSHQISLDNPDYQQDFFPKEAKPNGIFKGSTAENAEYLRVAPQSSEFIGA
Fibroblast growth factor 10 (Homo sapiens), sequence (O15520 whole entry, looked up): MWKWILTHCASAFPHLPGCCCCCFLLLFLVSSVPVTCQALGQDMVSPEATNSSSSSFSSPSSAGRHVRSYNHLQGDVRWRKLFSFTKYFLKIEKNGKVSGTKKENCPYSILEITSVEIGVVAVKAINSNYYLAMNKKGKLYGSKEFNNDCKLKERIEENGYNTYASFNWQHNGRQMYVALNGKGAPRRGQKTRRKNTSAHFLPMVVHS
Left-right determination factor 2 (Homo sapiens), sequence (O00292 whole entry, looked up): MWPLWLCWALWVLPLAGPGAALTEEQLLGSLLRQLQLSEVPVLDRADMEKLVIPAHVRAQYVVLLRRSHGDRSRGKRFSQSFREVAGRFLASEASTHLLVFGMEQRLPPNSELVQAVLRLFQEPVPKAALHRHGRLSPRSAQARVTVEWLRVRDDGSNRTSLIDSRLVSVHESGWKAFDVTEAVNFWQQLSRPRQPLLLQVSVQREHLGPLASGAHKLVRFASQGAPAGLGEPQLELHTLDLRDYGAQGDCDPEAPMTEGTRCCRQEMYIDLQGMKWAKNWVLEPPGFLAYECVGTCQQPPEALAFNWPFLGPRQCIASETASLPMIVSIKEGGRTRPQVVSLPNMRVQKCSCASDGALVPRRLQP

`COC(=O)[C@@]1(Cc2ccc(F)cc2)[C@H]2c3cc(C(=O)N(C)C)n(Cc4cc(C)n(C)n4)c3C[C@H]2CN1C(=O)c1ccccc1`: the composite z-score is 1.16 in [1]; 1.2 in assay [2]; 1.19 in assay [3]; 1.17 in assay [5]; 0.716 in assay [6]; -0.0733 in [7]. In addition, the composite z-score in [8] was 0.386; in [9], 0.0455; in [10], 0.609; in [11], 0.923; in [13], -0.476; in assay [14] it was 2.43. The composite z-score in [15] is 0.669; in assay [16] it was 0.418; in assay [17], -0.0324; in [18], 1.82; in assay [19], 2.58; in assay [20], 0.42. Besides, the z-score in assay [4] was -1.99 (inactive); in assay [12] it was 0.107.
`CCC(CC)C(O)C1C=CC2C(=O)N(c3ccccc3)C(=O)C2N1Nc1ccccc1` (stereo not given): the composite z-score stood at 1.52 in assay [1]; 1.29 in [2]; 1.15 in [3]; 0.988 in assay [5]; 1.21 in assay [6]; 0.452 in assay [7]. For the same molecule, the composite z-score in [8] was 1.38; in [9], 0.0269; in [10], 0.555; in [11], 1.29; in assay [13], 0.0874; in assay [14], 1.58. In addition, the composite z-score in [15] was 0.415; in [16], 0.216; in [17] it was -0.16; in [18], 2.01; in [19], 0.671; in assay [20] it was 1.02. The z-score was -0.326 (inactive) in assay [4] and 0.372 in [12].
On to `[N-]=[N+]=Nc1ccccc1C[C@@]1(C(=O)N2CCCCC2)N=C(c2ccc(OCCCO)cc2)O[C@@H]1c1ccccc1N=[N+]=[N-]`, for which the composite z-score came to 0.95 in assay [1]; 1.32 in [2]; 1.32 in assay [3]; 0.914 in assay [5]; 1.05 in assay [6]; 0.105 in assay [7]. The composite z-score in [8] is 0.673; in [9] it was -0.0252; in [10], 1.59; in [11] it was 0.869; in [13], -0.145; in assay [14], 1.6. Besides, the composite z-score came to 1.04 in assay [15]; 0.151 in assay [16]; 0.778 in assay [17]; 0.353 in assay [18]; 0.71 in [19]; 2.09 in [20]. Besides, the z-score in assay [4] was 0.766 (inactive); in assay [12] it was -2.71.
Consider `COc1cc(CO)cc(I)c1O[C@H]1C=C(C(=O)NCCO)C[C@@H](NC[C@@H]2CCCO2)[C@@H]1O`, for which the composite z-score was 0.922 in [1]; -0.349 in [2]; -0.204 in [3]; 0.671 in assay [5]; 0.0227 in [6]; -0.0367 in [7]. Further, the composite z-score in assay [8] is 0.334; in [9] it was 0.17; in assay [10] it was -0.0437; in [11] it was 1.33; in assay [13] it was 0.187; in [14], -0.0113. Further, the composite z-score in assay [15] is -0.732; in [16], -0.096; in assay [17] it was -0.304; in assay [18], -0.267; in [19] it was 1.13; in assay [20], 0.693. Further, the figures for the z-score in assay [4] and in assay [12] were -0.466 (inactive) and -0.695, respectively.
`COC(=O)C(CC#Cc1ccc2c(c1)[C@]1(C(=O)N2)[C@H](c2ccccc2OCCO)N2[C@H](c3ccccc3)[C@H](c3ccccc3)OC(=O)[C@H]2[C@@H]1C(N)=O)C(=O)OC`: the composite z-score in [1] worked out at 1.54; in assay [2] it was 1.45; in assay [3] it was 0.862; in assay [5] it was 0.376; in assay [6] it was 1; in [7] it was 0.241. Besides, the composite z-score was 0.412 in assay [8]; -0.221 in assay [9]; 0.693 in assay [10]; 0.599 in assay [11]; -0.0862 in assay [13]; 1.33 in assay [14]. Further, the composite z-score in [15] came out at 0.116; in assay [16], 0.349; in assay [17] it was 0.679; in assay [18], 2.29; in [19] it was 1.21; in [20], 2.45. The z-score in assay [4] was -3.57 (inactive); in [12], -2.95.
For the molecule `COc1ccc(C(=O)Nc2ccc(CN3C(=O)[C@]4(O[C@H](CC(=O)N5CCC[C@H]5CO)[C@@H]([Si](C)(C)c5ccc(OC)cc5)[C@@H]4C)c4ccccc43)cc2)cc1`, the composite z-score in [1] is 1.46; in [2] it was -0.314; in [3] it was 0.0167; in [5], 0.679; in assay [6], 0.573; in assay [7], 0.352. Further, the composite z-score in assay [8] is 0.683; in [9], 0.545; in assay [10] it was 0.0938; in assay [11] it was 1.4; in assay [13] it was 0.471; in assay [14], 0.453. Further, the composite z-score is -0.171 in assay [15]; -0.0445 in assay [16]; 0.0639 in assay [17]; 0.116 in assay [18]; 1.08 in assay [19]; 0.748 in assay [20]. The z-score in [4] was 1.76 (inactive); in assay [12], -3.86.
Turning to `CC(C)CN1C(=O)[C@@]2(c3ccc([N+](=O)[O-])cc3)CC(=O)N(C3CCCCC3)[C@@H]2c2ccc(CO)cc21`, the composite z-score in [1] is 0.103; in assay [2], -0.0495; in assay [3], 0.867; in assay [5] it was -0.935; in assay [6], -1.27; in [7], -1.31. The composite z-score was -1.21 in assay [8]; -1.38 in assay [9]; 0.294 in assay [10]; -1.25 in [11]; -1.69 in assay [13]; -0.311 in [14]. Further, the composite z-score in [15] was -0.0449; in [16], -0.208; in assay [17] it was -0.33; in [18], -0.181; in assay [19] it was -0.803; in [20] it was 0.547. The z-score in [4] is 0.256 (inactive); in [12], -0.707.
